From PubChem BioAssay (NCATS)
Records with an inconclusive call do not appear. Calls of active or inactive are those of the source. Unless noted, calls come from the whole dose curve; as a rule, active = well fitted curve in the direction sought with a large enough effect; inconclusive = small, poorly fitted or top-dose-only effect, or another doubt; inactive = no such curve, though single readings can be large; an effect the other way counts as inactive or inconclusive.

How the values were obtained:
[1] = target: Ubiquitin carboxyl-terminal hydrolase 1 (Homo sapiens) (UniProt O94782); assay: Inhibitors of USP1/UAF1: Pilot qHTS (AID 504865); note: potency is the fitted concentration of half-maximal effect; nearly all actives have a fitted effect of over 35% in size
Ubiquitin carboxyl-terminal hydrolase 1 (Homo sapiens), sequence (O94782 whole entry, looked up): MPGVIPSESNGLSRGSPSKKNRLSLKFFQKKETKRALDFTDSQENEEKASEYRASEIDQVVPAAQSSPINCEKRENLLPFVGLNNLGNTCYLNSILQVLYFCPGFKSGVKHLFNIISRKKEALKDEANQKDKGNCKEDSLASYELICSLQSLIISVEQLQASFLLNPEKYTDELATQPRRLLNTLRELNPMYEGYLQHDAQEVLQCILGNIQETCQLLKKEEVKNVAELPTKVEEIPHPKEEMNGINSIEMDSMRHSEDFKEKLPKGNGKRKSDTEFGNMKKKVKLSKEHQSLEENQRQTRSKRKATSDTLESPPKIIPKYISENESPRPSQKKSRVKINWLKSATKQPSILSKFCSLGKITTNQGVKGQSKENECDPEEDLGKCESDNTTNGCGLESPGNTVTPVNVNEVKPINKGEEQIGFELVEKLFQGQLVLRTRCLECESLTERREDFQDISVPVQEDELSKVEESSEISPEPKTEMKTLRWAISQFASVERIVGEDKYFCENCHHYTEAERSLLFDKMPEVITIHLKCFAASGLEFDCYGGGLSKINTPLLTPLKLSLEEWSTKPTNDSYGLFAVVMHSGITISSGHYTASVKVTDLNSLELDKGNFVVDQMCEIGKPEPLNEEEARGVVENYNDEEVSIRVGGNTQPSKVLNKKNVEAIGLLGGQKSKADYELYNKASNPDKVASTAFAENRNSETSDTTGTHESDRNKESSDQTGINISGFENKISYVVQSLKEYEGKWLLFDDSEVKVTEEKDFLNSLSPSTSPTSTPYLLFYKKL
Summary of the method: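 Enzyme-free wells gave the negative control, while test wells held 1nM USP1/UAF1 preincubated with compound for 15 min at room temperature. Ub-Rho at 150nM final started the reaction, and fluorescence at 480/540 nm was recorded kinetically.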

[2] = target: Luciferin 4-monooxygenase (Photinus pyralis) (UniProt P08659); assay: Biochemical firefly luciferase enzyme assay for NPC (AID 624030);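 note: purified P. pyralis luciferase at 10 nM with luciferin and ATP substrate; nearly all actives have a fitted effect of over 70% in size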
Luciferin 4-monooxygenase (Photinus pyralis), sequence (P08659 whole entry, looked up): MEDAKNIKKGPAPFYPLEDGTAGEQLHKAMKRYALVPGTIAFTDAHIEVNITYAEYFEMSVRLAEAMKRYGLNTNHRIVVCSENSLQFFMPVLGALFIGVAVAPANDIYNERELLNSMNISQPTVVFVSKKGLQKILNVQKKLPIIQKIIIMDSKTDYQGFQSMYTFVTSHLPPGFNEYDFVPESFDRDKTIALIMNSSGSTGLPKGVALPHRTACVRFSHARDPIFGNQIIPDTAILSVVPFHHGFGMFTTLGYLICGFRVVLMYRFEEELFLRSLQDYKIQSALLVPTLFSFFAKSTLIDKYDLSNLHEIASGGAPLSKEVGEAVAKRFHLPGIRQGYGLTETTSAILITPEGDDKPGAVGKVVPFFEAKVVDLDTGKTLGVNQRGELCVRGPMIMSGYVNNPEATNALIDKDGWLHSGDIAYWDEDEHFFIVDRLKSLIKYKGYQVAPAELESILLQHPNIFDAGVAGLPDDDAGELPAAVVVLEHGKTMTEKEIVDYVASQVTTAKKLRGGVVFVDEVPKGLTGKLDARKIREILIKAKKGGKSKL
Summary of the method: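 Purified P. pyralis luciferase at 10 nM in 50 mM Tris Acetate (final), luminescence read within 5 minutes of enzyme addition to compounds. Activity normalised to PTC124 versus DMSO; concentration-response curves classed by r2, magnitude and activity.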

[3] = S16 Schwann cell viability assay (CellTiter-Glo assay) (AID 624031); note: potency is the fitted concentration of half-maximal effect; nearly all actives have a fitted effect of over 70% in size
Summary of the method: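 Parental S16 cells, 24 h compound, 37 °C. ATP-luminescence viability; DMSO = 0% activity, empty wells as reference; curves classified by fit quality and efficacy.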

[4] = S16 Schwann cell PMP22 intronic element firefly luciferase assay (AID 624032); note: potency is the fitted concentration of half-maximal effect; nearly all actives have a fitted effect of over 30% in size
Summary of the method: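 Rat S16 Schwann cells stably carrying firefly luciferase driven by a PMP22 intronic element, in 10% FBS, treated 24 h at 37 C. ONE-Glo luminescence normalized to PTC124 control and DMSO (0%); curves classed by r2, magnitude and activity.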

[5] = S16 Schwann cell PMP22 intronic element beta-lactamase assay (AID 624044; calls by dose curve; note: potency is the fitted concentration of half-maximal effect; nearly all actives have a fitted effect of over 15% in size)
Summary of the method: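 Rat S16 Schwann cells with beta-Lac driven by a PMP22 intronic element, compound-treated 24 h at 37 °C. LiveBLAzer FRET B/G read: 460 nm normalized to potassium clavulanate vs DMSO; 535 nm FRET as viability; concentration-effect curves classified.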

[6] = qHTS Assay for Identifying Gametocytocidal Compounds (AID 743244); note: potency is the fitted concentration of half-maximal effect; conditions: P. falciparum 3D7 stage III-V gametocytes, alamarBlue, 72 h; max response: hits give low values
Summary of the method: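 Stage III-V P. falciparum 3D7 gametocytes, 20,000 per well, were exposed to compounds for 72 h at 37C, 5% CO2. AlamarBlue was then added for 24 h and viability was read as fluorescence at Ex 525/Em 598 nm.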

3D7 = assay: qHTS profiling for inhibitors of Plasmodium falciparum proliferation (AID 504749); note: potency is the fitted concentration of half-maximal effect; nearly all actives have a fitted effect of over 60% in size; conditions: P. falciparum in erythrocytes, SYBR Green DNA, 72 h; series mostly up to 28.7 µM
Summary of the method: (§1)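 P. falciparum-infected erythrocytes (0.3% parasitemia, 2.5% hematocrit) incubated with compound 72 h at 37 C, 5% CO2. Parasite DNA detected by SYBR Green after lysis, overnight at room temperature; normalised to 0.29 uM artemisinin and DMSO.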

7G8 = assay: as above; conditions: P. falciparum in erythrocytes, SYBR Green DNA, 72 h; series mostly up to 28.7 µM
Summary of the method: as §1

AA1029 = assay: as above; conditions: P. falciparum in erythrocytes, SYBR Green DNA, 72 h; series mostly up to 28.7 µM
Summary of the method: as §1

AS120 = assay: as above; conditions: P. falciparum in erythrocytes, SYBR Green DNA, 72 h; series mostly up to 28.7 µM
Summary of the method: as §1

ATS189 = assay: as above; conditions: P. falciparum in erythrocytes, SYBR Green DNA, 72 h; series mostly up to 28.7 µM
Summary of the method: as §1

ATS95 = assay: as above; conditions: P. falciparum in erythrocytes, SYBR Green DNA, 72 h; series mostly up to 28.7 µM
Summary of the method: as §1

C2A = assay: as above; conditions: P. falciparum in erythrocytes, SYBR Green DNA, 72 h; series mostly up to 28.7 µM
Summary of the method: as §1

CP185 = assay: as above; conditions: P. falciparum in erythrocytes, SYBR Green DNA, 72 h; series mostly up to 28.7 µM
Summary of the method: as §1

CP191 = assay: as above; conditions: P. falciparum in erythrocytes, SYBR Green DNA, 72 h; series mostly up to 28.7 µM
Summary of the method: as §1

CP192 = assay: as above; conditions: P. falciparum in erythrocytes, SYBR Green DNA, 72 h; series mostly up to 28.7 µM
Summary of the method: as §1

CP194 = assay: as above; conditions: P. falciparum in erythrocytes, SYBR Green DNA, 72 h; series mostly up to 28.7 µM
Summary of the method: as §1

CP201 = assay: as above; conditions: P. falciparum in erythrocytes, SYBR Green DNA, 72 h; series mostly up to 28.7 µM
Summary of the method: as §1

CP203 = assay: as above; conditions: P. falciparum in erythrocytes, SYBR Green DNA, 72 h; series mostly up to 28.7 µM
Summary of the method: as §1

CP211 = assay: as above; conditions: P. falciparum in erythrocytes, SYBR Green DNA, 72 h; series mostly up to 28.7 µM
Summary of the method: as §1

CP215 = assay: as above; conditions: P. falciparum in erythrocytes, SYBR Green DNA, 72 h; series mostly up to 28.7 µM
Summary of the method: as §1

CP217 = assay: as above; conditions: P. falciparum in erythrocytes, SYBR Green DNA, 72 h; series mostly up to 28.7 µM
Summary of the method: as §1

CP237 = assay: as above; conditions: P. falciparum in erythrocytes, SYBR Green DNA, 72 h; series mostly up to 28.7 µM
Summary of the method: as §1

CP238 = assay: as above; conditions: P. falciparum in erythrocytes, SYBR Green DNA, 72 h; series mostly up to 28.7 µM
Summary of the method: as §1

CP247 = assay: as above; conditions: P. falciparum in erythrocytes, SYBR Green DNA, 72 h; series mostly up to 28.7 µM
Summary of the method: as §1

CP250 = assay: as above; conditions: P. falciparum in erythrocytes, SYBR Green DNA, 72 h; series mostly up to 28.7 µM
Summary of the method: as §1

CP252 = assay: as above; conditions: P. falciparum in erythrocytes, SYBR Green DNA, 72 h; series mostly up to 28.7 µM
Summary of the method: as §1

CP256 = assay: as above; conditions: P. falciparum in erythrocytes, SYBR Green DNA, 72 h; series mostly up to 28.7 µM
Summary of the method: as §1

CP260 = assay: as above; conditions: P. falciparum in erythrocytes, SYBR Green DNA, 72 h; series mostly up to 28.7 µM
Summary of the method: as §1

CP262 = assay: as above; conditions: P. falciparum in erythrocytes, SYBR Green DNA, 72 h; series mostly up to 28.7 µM
Summary of the method: as §1

CP265 = assay: as above; conditions: P. falciparum in erythrocytes, SYBR Green DNA, 72 h; series mostly up to 28.7 µM
Summary of the method: as §1

CP266 = assay: as above; conditions: P. falciparum in erythrocytes, SYBR Green DNA, 72 h; series mostly up to 28.7 µM
Summary of the method: as §1

CP268 = assay: as above; conditions: P. falciparum in erythrocytes, SYBR Green DNA, 72 h; series mostly up to 28.7 µM
Summary of the method: as §1

For `CCCCCCCCCC[N+](C)(C)CCCCCCCCCC`, the Potency [1] was 31.6 µM (active), the Potency [2] was “inactive” and the Potency [3] was 18.1 µM (active). For the same compound, the Potency [4] was 16.1 µM (active), the Potency [5] was 25.1 µM (active) and the Potency [6] was 7.94 µM (active). For the same compound, the Potency (3D7) was 2 µM (active), the Potency (7G8) was 2 µM (active) and the Potency (AA1029) was 7.08 µM (active). The Potency (AS120) was 6.31 µM (active), the Potency (ATS189) was 7.08 µM (active) and the Potency (ATS95) was 6.31 µM (active). For the same compound, the Potency (C2A) was 4.47 µM (active), the Potency (CP185) was 4.47 µM (active) and the Potency (CP191) was 3.98 µM (active). For the same compound, the Potency (CP192) was 4.78 µM (active), the Potency (CP194) was 6.75 µM (active) and the Potency (CP201) was 9.53 µM (active). The Potency (CP203) was 6.75 µM (active), the Potency (CP211) was 9.53 µM (active) and the Potency (CP215) was 8.49 µM (active). For the same compound, the Potency (CP217) was 4.47 µM (active), the Potency (CP237) was 7.08 µM (active) and the Potency (CP238) was 5.62 µM (active). The Potency (CP247) was 4.47 µM (active), the Potency (CP250) was 4.47 µM (active) and the Potency (CP252) was 7.08 µM (active). The Potency (CP256) was 4.47 µM (active), the Potency (CP260) was 3.98 µM (active) and the Potency (CP262) was 5.36 µM (active). For the same compound, the Potency (CP265) was 5.01 µM (active), the Potency (CP266) was 6.75 µM (active) and the Potency (CP268) was 6.01 µM (active).
